According to PubChem BioAssay (NCATS):
Inconclusive results are not listed. Values without a mark were called inactive. Active and inactive are the calls of the source. Calls come from the whole dose curve.

What follows are molecules tested against Retinoic acid receptor RXR-alpha (Homo sapiens) (UniProt P19793) (assay: qHTS assay for small molecule agonists of retinoid X receptor alpha signaling (AID 588544)). Settings: HEK293T RXRa-UAS-bla, beta-lactamase reporter, 18 h; series mostly up to 76.7 µM; activation: at the top concentration.
Chain of Retinoic acid receptor RXR-alpha (Homo sapiens) (P19793 whole entry, looked up): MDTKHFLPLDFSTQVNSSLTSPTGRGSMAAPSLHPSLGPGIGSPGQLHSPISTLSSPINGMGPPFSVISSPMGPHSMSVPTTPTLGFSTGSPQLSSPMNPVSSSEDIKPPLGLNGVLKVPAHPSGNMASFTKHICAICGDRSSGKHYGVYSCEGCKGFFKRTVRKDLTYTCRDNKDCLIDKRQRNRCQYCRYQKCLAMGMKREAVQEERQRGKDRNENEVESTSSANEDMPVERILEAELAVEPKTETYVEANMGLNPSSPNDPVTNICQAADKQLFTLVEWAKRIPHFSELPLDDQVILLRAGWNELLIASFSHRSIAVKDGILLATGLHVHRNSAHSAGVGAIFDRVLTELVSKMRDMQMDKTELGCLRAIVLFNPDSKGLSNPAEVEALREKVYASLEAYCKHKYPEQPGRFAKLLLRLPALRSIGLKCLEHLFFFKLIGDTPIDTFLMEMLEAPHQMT
From the text: NIH Chemical Genomics Center [NCGC] U.S. Environmental Protection Agency [EPA] National Institutes of Environmental Health Sciences [NIEHS] National Toxicology Program [NTP] NCGC Assay Overview The Retinoid X receptor (RXR), a nuclear hormone receptor is expressed in liver, spleen, placenta, epidermis, central nervous system. These receptors are able to form homo and heterodimers with other nuclear receptors and due to this heterodimerizing ability, RXR functions as master regulators producing diverse physiological effects. Three subtypes of RXR exist; alpha, beta and gamma. Retinoid X receptor alpha (RXR-alpha) has potential roles in metabolic signaling pathways, skin alopecia, dermal cysts, cardiac development, insulin sensitization etc. Therefore screening environmental chemicals on RXR-alpha signaling can be used for the studies focused on such therapeutic applications.
NCGC Assay Protocol Summary Using a beta-lactamase reporter-gene under control of Retinoid X receptor--alpha (RXR-alpha) response element, a cell-based assay [GeneBLAzer (RXR-alpha -UAS-bla assay developed by Invitrogen] was used to measure RXR-alpha ligands signaling. GeneBLAzer RXR-alpha -UAS-bla HEK293T cells were used with assay medium containing 2% charcoal-stripped FBS. The assay was performed in clear bottom black Greiner 1536-well plates. 9-cis-retinoic acid was used in the screen as the positive control. Library compounds were measured for their ability to stimulate the reporter gene activity. Compounds were screened in a titration series in 1536-well format. The fluorescence intensity (405 nm excitation, 460/530 nm emission) was measured using an EnVision plate reader. Data was normalized relative to 9-cis-retinoic acid control (500 nM, 100%), and DMSO only wells (basal, 0%). Concentration-response titration points for each compound were fitted to the Hill equation yielding concentrations of half-maximal stimulation (EC50) and maximal response (efficacy) values. qHTS protocol for RXR-alpha beta-lactamase assay in agonist mode [Step] [Parameter] [Value] [Description] 1. Reagent; 6 uL; 2500 cells/well 2. Incubation; 37 C for 4 hrs 3. Compounds; 23 nL; 0.59 nM to 92 uM 4. Controls (9-cis-retinoic acid); 23 nL, - One column with dose response, start 38 uM, 1:3 dilutions in duplicates - Final concentrations of 500 nM and 50 nM in two columns 5. Incubation; 37 C for 18 hrs 6. Detection reagent; 1 uL of CCF4-dye 7. Incubation; RT for 2 hrs 8. Detection; Fluorescence; Envision plate reader
In the case of `CCOC(=O)c1ccccc1C(=O)OCC`, the Potency is reported as “inactive”. For `O=C/C=C/c1ccccc1`, the Potency was “inactive”. `N#CN` was tested, and the “activation” value was 3.19%. `O=CC=O` was tested, and the “activation” value was -3.21%. `Oc1cc(Cl)c(Cl)cc1Cl` was tested, and the “activation” value was -2.13%. In the case of `O=C1CCO1`, the “activation” value is reported as 4.74%. With `CCCCCCCCOC(=O)c1ccccc1C(=O)OCCCCCCCC` the Potency was “inactive”. In the case of `S=C=S`, the “activation” value is reported as 10.1%. In the case of `O=Cc1ccco1`, the “activation” value is reported as 3.77%. In the case of `C[C@H]1CCC[C@H](O)CCCCCc2cc(O)cc(O)c2C(=O)O1`, the “activation” value is reported as -3.34%. With `ClC(Cl)(Cl)Cl` the Potency was “inactive”. With `COc1ccc2c(c1OC)C(=O)OC2C1c2cc3c(cc2CCN1C)OCO3` (stereo not given) the “activation” value was 7.77%. `O=C(O)C(Cl)(Cl)Cl` was tested, and the Potency was “inactive”. With `CC(C)(C)c1cc(O)ccc1O` the Potency was “inactive”. In the case of `ClCC1CO1` (stereo not given), the “activation” value is reported as 3.09%. In the case of `O=[N+]([O-])c1ccccc1`, the Potency is reported as “inactive”. For `C=CCN=C=S`, the “activation” value was 3.41%. In the case of `ClC=C(Cl)Cl`, the “activation” value is reported as 2.87%. `CCCCCl` was tested, and the “activation” value was 0.253%. `CC(C)CCON=O` was tested, and the “activation” value was -4.59%. With `ClC1C(Cl)C(Cl)C(Cl)C(Cl)C1Cl` (stereo not given) the Potency was “inactive”. `[O]=[Cd]` was tested, and the “activation” value was 2.03%. For `C[C@]12CCC(=O)C[C@@H]1CC[C@@H]1[C@@H]2CC[C@]2(C)[C@@H](O)CC[C@@H]12`, the Potency was 7.94 µM (active). In the case of `O=C1C=CC(=O)C=C1`, the “activation” value is reported as -4.16%. With `CCCSP(=O)(OCC)SCCC` the “activation” value was 6.25%. `CCOP(=O)(OCC)O/C(=C/Cl)c1ccc(Cl)cc1Cl` was tested, and the “activation” value was -27.9%. With `Clc1ccccc1Cl` the “activation” value was 8.13%. For `NNC(N)=O`, the “activation” value was -2.18%. In the case of `O=c1[nH]c(=O)n(Cl)c(=O)n1Cl`, the “activation” value is reported as -4.01%. `O=C(NCNC(=O)NC1C(=O)NC(=O)N1CO)NC1C(=O)NC(=O)N1CO` (stereo not given) was tested, and the “activation” value was -4.4%.
